Compounds without any hit were thinned out: in the full panel of roughly 83,000, 20% have a hit.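 Single-concentration screen, 48 h exposure, 96-well plates. Endpoint: percent growth. Below 10 = active.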 Unmarked numbers belong to inactive results. The source made the active and inactive calls.

Holding throughout (test): NCI-60 one-dose screen, 48 h (100 = growth as untreated, 0 = no growth, -100 = all killed)
What all share (conditions): 10 µM unless noted

Assay [1] has as its system T-47D breast.
Assay [2] relates to BT-549 breast.
For assay [3], the system named is MDA-MB-435 melanoma.
In assay [4] the test system is SW-620 colon.
The subject of assay [5] is MCF7 breast.
In assay [6] the test system is HCT-116 colon.
Assay [7] deals with KM12 colon.
The subject of assay [8] is HCC-2998 colon.

Regarding `COc1ccc(-c2ccc(O)c(C(=O)/C=C/c3cc(OC)c(OC)c(OC)c3)c2)cc1`, the growth in assay [1] is 67%; in assay [2], 90.4%; in assay [3] it was 64.6%; in assay [4], 88.6%; in assay [5], 64.2%; in assay [6], 68.8%. Also, the growth in assay [7] is 79.9%.
As for `CC(C)=CCNc1ncnc2c1ncn2C1OC(COP(=O)(O)O)C(O)C1O` (stereo unspecified), the growth in assay [1] was 3.18% (active); in assay [2], 2.41% (active); in assay [3] it was 56.7%; in assay [4], 37.6%; in assay [5], 16.5%; in assay [6] it was 19.2%. In addition, the growth in assay [8] and in assay [7] was 69.6% each time.
For the compound `Cc1sc2nc3c4ccccc4c(NCCCN(C)C)nn3c(=O)c2c1C`, the growth was 85.2% in assay [1]; 66.7% in assay [2]; 24.8% in assay [3]; -43.7% (active) in assay [4]; 23.8% in assay [5]; 36.1% in assay [6]. In assay [7], the growth is 31.5%.
For the compound `COc1ccc2nc(N/N=C(\C)c3ccccn3)cc(C)c2c1`, the growth in assay [1] is 0.953% (active); in assay [2], -87.8% (active); in assay [3], -94.9% (active); in assay [4] it was -68% (active); in assay [5], -74.6% (active); in assay [6], -68.7% (active). The growth in assay [8] was -68.3% (active); in assay [7] it was -35.7% (active).
Turning to `Cc1ccccc1NC(=O)NC(CC(N)=O)c1ccc2c(c1)nc(-c1cccc(Oc3ccc(C(C)(C)C)cc3)c1)n2CCCN1CCCCC1C` (stereo unspecified), the growth in assay [1] was 47.4%; in assay [2] it was 93.7%; in assay [3] it was -53.7% (active); in assay [4], -62.2% (active); in assay [5], -76.3% (active); in assay [6], -73.7% (active). The growth in assay [7] is -35.3% (active).
On to `O=C1Nc2ccc(Cl)cc2/C1=C/c1cccs1`, for which the growth in assay [1] is 16.9%; in assay [2] it was 95.4%; in assay [3], 105%; in assay [4], 103%; in assay [5] it was 44.6%; in assay [6], 99.2%. The growth was 77.6% in assay [8] and 86.8% in assay [7].
`CCOC(=O)C1=CCC(n2cc(C)c(=O)[nH]c2=O)O1` (stereo unspecified): the growth in assay [1] is 99.1%; in assay [2], 120%; in assay [3], 113%; in assay [4], 105%; in assay [5] it was 119%; in assay [6], 102%. Besides, in assay [7], the growth is 96%.
For the compound `O=C(Nc1nc(-c2ccc(Cl)cc2)cs1)c1cc(-c2ccc(Br)cc2)nc2ccc(Cl)cc12`, the growth in assay [1] is 53%; in assay [2], -15.9% (active); in assay [3], -21.6% (active); in assay [4] it was 34.9%; in assay [5], 16.4%; in assay [6], 5.84% (active). Further, the growth is 109% in assay [8] and 24.8% in assay [7].
As for `O=C(N/N=C/c1cccc([N+](=O)[O-])c1)c1ccc(Br)o1`, the growth in assay [1] is 83.4%; in assay [2], 103%; in assay [3], 106%; in assay [4], 116%; in assay [5] it was 78.1%; in assay [6] it was 100%. Besides, the growth was 87.2% in assay [8] and 109% in assay [7].
As for `Cn1cnc([N+](=O)[O-])c1Sc1nc(N)nc2nc[nH]c12`, the growth in assay [1] was 47.2%; in assay [2], 43.4%; in assay [3], 25%; in assay [4], 50.7%; in assay [5], 15.1%; in assay [6] it was 23%. The growth was 19.6% in assay [8] and 23.5% in assay [7].
For the compound `CC(=O)OCC(=O)[C@@]1(O)CC[C@H]2[C@@H]3CCC4=CC(=O)CC[C@]4(C)[C@@]3(F)[C@@H](O)C[C@@]21C`, the growth is 109% in assay [1]; 103% in assay [2]; 115% in assay [3]; 98.3% in assay [4]; 87.3% in assay [5]; 106% in assay [6]. For the same compound, the growth in assay [7] was 109%.
Consider `Nc1nc2c(c(=O)[nH]1)C1(C(=O)Nc3ccccc31)c1c(nc(N)[nH]c1=O)N2`, for which the growth in assay [1] was 92.3%; in assay [2], 102%; in assay [3], 106%; in assay [4] it was 97.3%; in assay [5] it was 94.8%; in assay [6], 116%. The growth in assay [7] was 101%.
On to `COc1cc(C(=O)/C=C/c2cccc(Nc3ccnc4cc(Cl)ccc34)c2)cc(OC)c1OC`, for which the growth in assay [1] was -46.4% (active); in assay [2] it was -27.9% (active); in assay [3], -16.1% (active); in assay [4] it was -51.5% (active); in assay [5] it was -40.3% (active); in assay [6] it was -62.5% (active). Further, the growth in assay [7] is -8.69% (active).
For `Cc1nn(-c2nc3ccccc3s2)c(C)c1Oc1ccccc1O`, the growth in assay [1] is 87.1%; in assay [2], 63%; in assay [3], 72.4%; in assay [4], 47.8%; in assay [5], 81.7%; in assay [6], 27.4%. Also, the growth was 250% in assay [8] and 63.6% in assay [7].
In the case of `COc1cccc(C2=NN(C(C)=O)C(c3cc(OC)c(OC)c(OC)c3)C2)c1` (stereo unspecified), the growth was 35.2% in assay [1]; 7.16% (active) in assay [2]; -28.2% (active) in assay [3]; 17.3% in assay [4]; 3.81% (active) in assay [5]; 26.9% in assay [6]. In addition, the growth in assay [8] is 15.7%; in assay [7] it was 35.9%.
Turning to `CC(C)CNc1nc(N=[N+]=[N-])nc(NCC(C)C)n1`, the growth was 48.6% [100 µM] in assay [1]; 56.9% [100 µM] in assay [2]; 55.6% [100 µM] in assay [3]; 81.9% [100 µM] in assay [4]; 52.4% [100 µM] in assay [5]; 42.9% [100 µM] in assay [6]. Besides, the growth in assay [8] was 79.4% [100 µM]; in assay [7], 53.6% [100 µM].

The values are drawn from PubChem BioAssay (NCI).
